Hit rate of the full screen: of about 2,400 compounds, about 750 (31%) were called active.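 How the source made its calls: active means median signal gain over dofetilide-blocked control wells reaching their mean plus 3 SD, so readout 1 at least 0; inactive means the rest.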 The list shows a part of the results.

In PubChem BioAssay AID1835 (Johns Hopkins Ion Channel Center, 2009) one finds activity increase over dofetilide control, less the hit threshold data, which are given here for 67 molecules.

The target of this experiment is Voltage-gated inwardly rectifying potassium channel KCNH2 (Homo sapiens) (UniProt Q12809). The experiment can be described thus: modulators restoring hERG flux under dofetilide – cell-based, thallium flux, duplicate retest, dofetilide IC70, confirmation (AID 1835). Particulars: hERG cell line, FluxOR thallium flux, dofetilide-blocked; at 10 µM; stronger effect = higher value. Background: Block of hERG is tested as a sign of cardiac risk.
Chain of Voltage-gated inwardly rectifying potassium channel KCNH2 (Homo sapiens) (Q12809 whole entry, looked up): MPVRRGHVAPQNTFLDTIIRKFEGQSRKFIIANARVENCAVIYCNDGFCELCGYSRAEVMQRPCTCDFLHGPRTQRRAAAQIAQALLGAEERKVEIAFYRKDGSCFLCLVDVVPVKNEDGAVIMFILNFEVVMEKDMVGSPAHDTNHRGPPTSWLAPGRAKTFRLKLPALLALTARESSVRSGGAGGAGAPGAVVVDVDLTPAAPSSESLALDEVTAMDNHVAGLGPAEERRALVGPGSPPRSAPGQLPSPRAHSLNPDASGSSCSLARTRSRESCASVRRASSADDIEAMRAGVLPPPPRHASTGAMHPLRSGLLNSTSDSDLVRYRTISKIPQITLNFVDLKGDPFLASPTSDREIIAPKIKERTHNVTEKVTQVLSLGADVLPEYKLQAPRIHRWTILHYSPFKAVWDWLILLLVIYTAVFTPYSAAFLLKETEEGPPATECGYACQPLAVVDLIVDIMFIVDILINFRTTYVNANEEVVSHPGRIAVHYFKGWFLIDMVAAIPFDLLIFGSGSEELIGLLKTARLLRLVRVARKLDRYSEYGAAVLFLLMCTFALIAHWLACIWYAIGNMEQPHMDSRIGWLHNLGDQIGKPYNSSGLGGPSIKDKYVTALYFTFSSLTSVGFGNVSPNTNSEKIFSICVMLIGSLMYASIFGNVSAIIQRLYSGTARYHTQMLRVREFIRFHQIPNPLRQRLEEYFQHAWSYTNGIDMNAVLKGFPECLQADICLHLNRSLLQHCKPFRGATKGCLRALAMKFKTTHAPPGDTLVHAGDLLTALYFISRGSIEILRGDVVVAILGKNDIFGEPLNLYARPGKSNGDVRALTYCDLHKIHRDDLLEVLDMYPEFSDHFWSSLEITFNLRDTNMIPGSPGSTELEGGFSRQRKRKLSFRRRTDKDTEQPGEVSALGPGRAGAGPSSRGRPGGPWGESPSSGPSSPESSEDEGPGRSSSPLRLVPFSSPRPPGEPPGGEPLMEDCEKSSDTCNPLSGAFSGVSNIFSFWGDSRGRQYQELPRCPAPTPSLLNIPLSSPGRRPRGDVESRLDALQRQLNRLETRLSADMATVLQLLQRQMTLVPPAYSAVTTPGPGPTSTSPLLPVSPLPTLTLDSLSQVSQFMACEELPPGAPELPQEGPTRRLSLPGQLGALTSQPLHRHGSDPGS
Turning to `CN(C)Cc1c(C(=O)N/N=C/c2ccccc2OCc2c(F)cccc2Cl)nnn1-c1nonc1N`, the activity increase over dofetilide control, less the hit threshold is 40% (active).
As for `C/C(=C\C(=O)c1ccccc1)NNC(=O)c1ccc(Cl)cc1`, the activity increase over dofetilide control, less the hit threshold is 3% (active).
`CCCCCN(C(=O)CCC(=O)OC(C)C(=O)c1ccccc1)c1c(N)n(CCCC)c(=O)[nH]c1=O` (configuration not stated): the activity increase over dofetilide control, less the hit threshold was -16% (inactive).
Regarding `CC1=NN(c2ccccc2)C(=O)C1C(=O)c1ccc(Cl)cc1` (configuration not stated), the activity increase over dofetilide control, less the hit threshold is -5% (inactive).
As to `S=c1nc(-c2ccccc2)c(-c2ccccc2)n[nH]1`, the activity increase over dofetilide control, less the hit threshold was -9% (inactive).
As for `Cc1c(C(=O)NC(=S)NCc2cccnc2)oc2ccccc12`, the figure is -7% (inactive); as for `O=c1c(-c2ccc(Cl)cc2)[n+]([O-])c2ccccc2n1O`, 64% (active); as for `O=C(CN1C(=O)COc2ccccc21)NNC(=O)Nc1ccccc1F`, -22% (inactive).
In the case of `C=CCn1c(SCC(N)=O)nc2scc(-c3ccc(C)o3)c2c1=O` it was -19% (inactive); in that of `O=C(Nc1ccc(N2CCN(C(=O)c3ccc(Cl)cc3)CC2)cc1)c1ccc([N+](=O)[O-])o1`, -11% (inactive).
`O=C(CSc1cccc[n+]1[O-])C12CC3CC(CC(C3)C1)C2`: the activity increase over dofetilide control, less the hit threshold is -11% (inactive).
As to `O=c1c2ccccc2[nH]c(=S)n1C1CCCCC1`, the activity increase over dofetilide control, less the hit threshold was 2% (active).
`Oc1c(N=NC(=S)Nc2ccccc2F)c2ccccc2n1Cc1ccccc1Cl`: the activity increase over dofetilide control, less the hit threshold is -2% (inactive).
Take `Cn1cc(/C=C2\SC(=O)NC2=S)c2ccccc21`: the activity increase over dofetilide control, less the hit threshold was -24% (inactive).
For `CC(C)CCn1c(SCC(=O)NC2CC2)nc2cc(Cl)ccc2c1=O`, the activity increase over dofetilide control, less the hit threshold is -13% (inactive).
With `COc1ccc(C(=O)NC(=S)N(C)C2CCCCC2)cc1`, the activity increase over dofetilide control, less the hit threshold is -2% (inactive).
For the molecule `O=C(O)c1cc(N/N=C/c2ccc(-c3ccccc3)cc2)ccc1Cl`, the activity increase over dofetilide control, less the hit threshold is -16% (inactive).
Turning to `COc1ccc(-c2csc(NC(=S)NC(=O)c3cccs3)n2)cc1Br`, the activity increase over dofetilide control, less the hit threshold is 6% (active).
Turning to `C/C(=N\NC(N)=S)c1ccncc1`, the activity increase over dofetilide control, less the hit threshold was -3% (inactive).
As for `Cc1cc(F)c(F)c(C(=O)N2CCOCC2)c1`, the activity increase over dofetilide control, less the hit threshold is -17% (inactive).
With `Cc1cc(C(=O)NCCN2C(=O)S/C(=C\c3cccs3)C2=O)ccc1[N+](=O)[O-]`, the activity increase over dofetilide control, less the hit threshold is -1% (inactive).
For `Cc1cc(C)c(S(=O)(=O)Nc2cccc(-n3cnnn3)c2)c(C)c1`, the activity increase over dofetilide control, less the hit threshold was -14% (inactive).
In the case of `O=C(NNC(=S)NC(=O)c1sc2ccccc2c1Cl)c1ccc(Cl)cc1`, the activity increase over dofetilide control, less the hit threshold is 70% (active).
Consider `Cc1cccc(NC(=O)COc2coc(CN3CCN(c4ccccc4)CC3)cc2=O)c1`, for which the activity increase over dofetilide control, less the hit threshold is -18% (inactive).
For `Cc1ccc(C)c(Cn2c(O)c(N=NC(=S)Nc3ccccc3F)c3ccccc32)c1`, the activity increase over dofetilide control, less the hit threshold was -2% (inactive).
Regarding `Cn1nnnc1SCC(=O)Nc1ccccn1`, the activity increase over dofetilide control, less the hit threshold was 4% (active).
For the molecule `Cc1ccc(-c2cccc(C3CC=CC4C3C(=O)N(Cc3ccccc3)C4c3ccc4ccccc4c3)c2)cc1` (configuration not stated), the activity increase over dofetilide control, less the hit threshold was -1% (inactive).
Consider `COc1ccc(C(=O)NNC(=O)CSc2nnc(COc3ccccc3)n2C)cc1`, for which the activity increase over dofetilide control, less the hit threshold is -24% (inactive).
Regarding `CCC1(CC)Cc2ccccc2-c2[nH]c(=S)[nH]c(=O)c21`, the activity increase over dofetilide control, less the hit threshold is -6% (inactive).
On to `Cc1ccc(C(=O)NC(C)c2ccc(C)c(C)c2)s1` (configuration not stated), for which the activity increase over dofetilide control, less the hit threshold was -6% (inactive).
Regarding `Cc1ccc(-c2csc3nc[nH]c(=S)c23)cc1C`, the activity increase over dofetilide control, less the hit threshold was 36% (active).
As for `Cc1ccc(S(=O)(=O)NC(=S)NC2CCCCC2)cc1`, the activity increase over dofetilide control, less the hit threshold is 3% (active).
As to `S=c1[nH]cnc2scc(-c3ccc(Cl)cc3)c12`, the activity increase over dofetilide control, less the hit threshold is 22% (active).
In the case of `COc1ccccc1-n1c(CCC(=O)O)ccc1-c1ccccc1` it was -12% (inactive); in that of `COc1ccc(/C=C/C(=O)NC(=S)NNC(=O)c2cccs2)cc1`, -24% (inactive); in that of `Cc1ccnc(SCCn2c(N3CC(C)OC(C)C3)nc3c2c(=O)n(C)c(=O)n3C)n1` (configuration not stated), -26% (inactive).
For the molecule `CN1N=C(C(=O)N2CCc3c([nH]c4ccccc34)C2c2c(F)cccc2Cl)CCC1=O` (configuration not stated), the activity increase over dofetilide control, less the hit threshold was -13% (inactive).
In the case of `CCCCNC(=O)COC(=O)c1ccc(NC(C)=O)cc1`, the activity increase over dofetilide control, less the hit threshold is -18% (inactive).
Take `CSC(=S)N/N=C/c1ccc(Br)cc1`: the activity increase over dofetilide control, less the hit threshold was 46% (active).
For `O=C(O)c1c2c(nc3ccccc13)/C(=C/c1cccc([N+](=O)[O-])c1)CCC2`, the activity increase over dofetilide control, less the hit threshold is -18% (inactive).
As for `COCCN(C(=O)CSc1nnc(C)n1Cc1ccccc1)c1c(N)n(CC(C)C)c(=O)[nH]c1=O`, the activity increase over dofetilide control, less the hit threshold was 1% (active).
On to `O=c1c([N+](=O)[O-])c(N2CCCCC2)c2ccccc2n1-c1ccccc1`, for which the activity increase over dofetilide control, less the hit threshold was -18% (inactive).
With `COc1cccc(C(=O)NNC(=O)C(=O)Nc2ccc(C)cc2)c1`, the activity increase over dofetilide control, less the hit threshold is 56% (active).
On to `Oc1ccc(N=Nc2ccccc2-c2nn[nH]n2)c(O)c1`, for which the activity increase over dofetilide control, less the hit threshold is 6% (active).
Consider `COc1ccc(OC)c(NC(=O)COC(=O)c2ccc(-n3cnnn3)cc2)c1`, for which the activity increase over dofetilide control, less the hit threshold was -10% (inactive).
As to `Cc1c(N2C(=O)/C(=C\c3ccccc3O)SC2=S)c(=O)n(-c2ccccc2)n1C`, the activity increase over dofetilide control, less the hit threshold is 14% (active).
As to `O=c1ccn(Cc2ccc(F)cc2)c2ccnc(C(F)(F)F)c12`, the activity increase over dofetilide control, less the hit threshold is -15% (inactive).
For `Cc1ccccc1OCC(=O)NNC(=O)c1ccc2c(=O)n3c(nc2c1)CCC3`, the activity increase over dofetilide control, less the hit threshold is -21% (inactive).
Regarding `CC(C)(C)NC(=O)C(=O)NNC(=O)COc1ccccc1`, the activity increase over dofetilide control, less the hit threshold was -4% (inactive).
Regarding `O=C(NC(=S)NCc1ccccc1)c1cccs1`, the activity increase over dofetilide control, less the hit threshold was 23% (active).
Take `COC(=O)/C=C1\S/C(=N/N=C/c2ccco2)NC1=O`: the activity increase over dofetilide control, less the hit threshold is -10% (inactive).
For the molecule `COc1cc(/C=C/C(=O)O)ccc1OS(=O)(=O)c1cc(C)ccc1C`, the activity increase over dofetilide control, less the hit threshold is -26% (inactive).
In the case of `CSc1nc(C)c2c(n1)N(c1ccc(C(C)C)cc1)CC2`, the activity increase over dofetilide control, less the hit threshold was -9% (inactive).
In the case of `COc1cccc(C=Nc2cc(C)cc(C)c2)c1O` it was 3% (active); in that of `O=C(O)c1ccccc1P(=O)(c1ccccc1)c1ccccc1`, -20% (inactive); in that of `CC1(OC(=O)C2CCCC2)C(=O)C=C2C=C(c3ccc(C#N)cc3)OC=C2C1=O` (configuration not stated), -18% (inactive).
In the case of `CN(C(=O)CCc1ccccc1)c1nnc(-c2ccncc2)s1`, the activity increase over dofetilide control, less the hit threshold is -24% (inactive).
As for `COc1ccccc1C(=O)NNC(=O)C(=O)Nc1cccc(Cl)c1C`, the activity increase over dofetilide control, less the hit threshold was 100% (active).
Take `O=C(NC1CCCCC1)c1ccc(COCC(F)(F)F)o1`: the activity increase over dofetilide control, less the hit threshold was -5% (inactive).
`COc1ccccc1Nc1nnc(SCC(=O)Nc2nc(-c3ccc(F)cc3)cs2)s1`: the activity increase over dofetilide control, less the hit threshold is -24% (inactive).
Consider `COc1ccc(-n2c(O)c(/C=C3\C=Nc4ccccc43)c(=O)[nH]c2=O)cc1`, for which the activity increase over dofetilide control, less the hit threshold is 21% (active).
Regarding `CC(C)c1ccc2c(c1)c(SC(C)(C)C)c(CC(C)(C)C(=O)O)n2Cc1ccc(Cl)cc1`, the activity increase over dofetilide control, less the hit threshold is -9% (inactive).
On to `O=C(NC(C(=O)c1ccccc1)n1cnccc1=O)c1ccccc1` (configuration not stated), for which the activity increase over dofetilide control, less the hit threshold was -3% (inactive).
Take `COc1ccc(C(=O)CC(=O)C(=O)Nc2ccccc2C(F)(F)F)cc1`: the activity increase over dofetilide control, less the hit threshold is 13% (active).
As for `CC(/C=C1\SC(=S)N(NS(=O)(=O)c2ccc(C)cc2)C1=O)=C\c1ccccc1`, the figure is 7% (active); as for `Cc1cc(-c2cccnc2)c(C#N)c(SCc2cccc(F)c2)n1`, -15% (inactive).
With `CCCCNC(=O)N1CCCC(C(=O)c2cc(C)c(OC)c(C)c2)C1` (configuration not stated), the activity increase over dofetilide control, less the hit threshold is -22% (inactive).
